Screening results: PubChem BioAssay, The Scripps Research Institute Molecular Screening Center
DAX1 inh-1: inhibitors of human orphan nuclear receptor DAX1 (NR0B1); P51843; HEK293 Gal4-DAX1 luciferase reporter, luminescence; inhibition, % at 6.75 µM; AID 504766; actives 0.99% (n = 340,000);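 active means inhibition above the mean over all tested compounds plus 3 SD, cut at about 4.2% in these data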;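 further: 0% = DAX1-transfected cells with DMSO and 100% = empty-vector control cells with DMSO; inhibition shows as a rise in luminescence from relieved DAX1 repression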
Target sequence (P51843 207-470 limits assumed): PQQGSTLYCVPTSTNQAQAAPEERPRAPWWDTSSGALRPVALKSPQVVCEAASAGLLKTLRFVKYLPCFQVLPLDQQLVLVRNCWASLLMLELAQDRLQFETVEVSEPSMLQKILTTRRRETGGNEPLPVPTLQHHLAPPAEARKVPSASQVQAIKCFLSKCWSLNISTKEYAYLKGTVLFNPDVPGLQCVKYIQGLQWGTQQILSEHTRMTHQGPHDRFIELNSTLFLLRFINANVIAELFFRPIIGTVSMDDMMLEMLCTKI
hgDAF-12 ag: activates the H. glycines DAF-12 receptor ligand-binding domain. actives 1.8% (n = 370,000). AID 687014. HEK293 GAL4-hgDAF12 UAS-luciferase reporter, agonist luminescence; normalized to butyrate control. activation, % at 6.8 µM;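 active means activation above a cutoff set at the mean of all screened compounds plus 3 SD, cut at about 10% in these data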;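 further: 0% = DMSO wells and 100% = sodium butyrate wells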
hcDAF12 agonist: activates DAF-12 receptor from parasite H. contortus; HEK293 hcDAF-12 lit1-tk-luc reporter, luminescence; 0% DMSO, 100% Δ7-dafachronic acid; activation, % at 6.8 µM; actives 1.4% (n = 370,000); AID 652067;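 active means activation above the mean of all tested compounds plus 3 SD, cut at about 5.5% in these data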;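 further: 100% = response to 3 µM Δ7-dafachronic acid high control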
SMARCA2 activ: increases SMARCA2 function in MMTV reporter cells | MG213 cells, MMTV-luciferase reporter, dexamethasone, overnight | activation, % at 9.1 µM | actives 1% (n = 370,000) | AID 652017; in the data active means activation above about 7.8%;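 further: 0% = vehicle wells and 100% = reference activator wells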
DAX1 inh-2: inhibitors of DAX1 repression of SF-1 activated StAR promoter; HEK293T StAR-luciferase reporter, SF-1/DAX-1 repression relief; inhibition, % at 6.8 µM; actives 1.1% (n = 370,000);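 active means inhibition above the mean over all tested compounds plus 3 SD, cut at about 3.6% in these data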;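 further: 0% = DAX-1 cells with DMSO and 100% = cells lacking DAX-1 with DMSO; higher inhibition means more luminescence from relief of DAX-1 repression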
ssDAF-12 act: activates DAF-12 receptor from parasite S. stercoralis; activation, % at 6.8 µM; actives 1% (n = 370,000); HEK293 ssDAF-12/GRIP1 lit1-tk-luc reporter, luminescence; % of 3 µM dafachronic acid response; AID 652126;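 active means activation above the mean over all tested compounds plus 3 SD, cut at about 0.9% in these data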;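 further: 0% = DMSO-only wells and 100% = 3 µM delta7-dafachronic acid wells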
DAX1 conf: NR0B1 (human) inhibition, confirmation; HEK293T StAR-promoter luciferase reporter, SF-1/DAX-1 repression; shares compounds with DAX1 inh-2; actives 87% (n = 2,400); inhibition, % at 6.8 µM;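 active means inhibition above the average of every tested compound plus 3 SD, cut at about 3.8% in these data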;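 further: 0% = DAX-1 cells with DMSO and 100% = no DAX-1 control cells with DMSO; active compounds raise luminescence by relieving repression of the StAR reporter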
SF1 mutant ctr: nonselective inhibitor or artifact in SF-1 mutant DAX1 counter-screen; HEK293 StAR-luciferase, SF-1 AF2 mutant, luminescence; actives 78% (n = 2,400); shares compounds with DAX1 inh-2; inhibition, % at 6.8 µM;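 active means inhibition above the mean of all tested compounds plus 3 SD, cut at about 3% in these data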;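 further: 0% = DAX-1 transfected cells with DMSO and 100% = cells without DAX-1 with DMSO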
SMARCA2 act conf: SMARCA2 activation, confirmation screen. activation, % at 9.1 µM. MG213 cells, MMTV-luciferase with dexamethasone, luminescence, overnight; MG213 cells expressing E1A, Rb sequestered; DMSO wells 0%, reference activator 100%. shares compounds with SMARCA2 activ. AID 652260. actives 30% (n = 3,500);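 active means activation above its plate's cutoff, the mean activation of tested wells plus 3 SD, cut at about 7.9% in these data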
GAL4-VP16 Luc: GAL4-VP16 reporter activation counter-screen; shares compounds with SMARCA2 activ; HEK293 GAL4-VP16 pG5luc reporter, luciferase luminescence; scaled: DMSO wells 0%, SAHA wells 100%; activation, % at 9.1 µM; actives 41% (n = 3,500);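 active means activation above the solvent-only control well mean plus 3 SD, averaged across control plates, cut at about 5.2% in these data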
LXRb hcDAF ctr: counter-screen for hcDAF-12 agonists: agonists of human LXR-beta; shares compounds with hcDAF12 agonist; HEK293 Gal4-LXR tk-luc reporter, luminescence, 24 h; normalized: DMSO 0%, positive control 100%; activation, % at 6.8 µM; 3,400 tested, under 10 active;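 active means mean percent activation of the reporter above a cutoff set as the average over tested compounds plus their standard deviation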
Target sequence (P55055 whole entry, looked up, the tested form may be a part): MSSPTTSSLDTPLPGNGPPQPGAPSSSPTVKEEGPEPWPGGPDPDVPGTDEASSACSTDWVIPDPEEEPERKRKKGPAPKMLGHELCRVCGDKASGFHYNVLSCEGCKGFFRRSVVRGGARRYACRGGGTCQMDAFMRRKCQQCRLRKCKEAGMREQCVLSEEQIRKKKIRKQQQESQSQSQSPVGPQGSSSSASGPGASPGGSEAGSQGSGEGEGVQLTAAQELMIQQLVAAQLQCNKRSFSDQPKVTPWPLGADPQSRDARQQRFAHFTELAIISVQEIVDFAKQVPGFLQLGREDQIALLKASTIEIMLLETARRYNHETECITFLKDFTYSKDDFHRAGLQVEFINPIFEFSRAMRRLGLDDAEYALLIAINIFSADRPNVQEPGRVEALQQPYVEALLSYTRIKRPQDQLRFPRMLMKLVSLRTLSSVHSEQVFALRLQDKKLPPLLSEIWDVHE
hcDAF12 conf: hcDAF-12 agonism, confirmation assay | shares compounds with hcDAF12 agonist | HEK293 hcDAF-12 lit1-tk-luc reporter, luminescence; % of Δ7-dafachronic acid response | activation, % at 6.8 µM | actives 61% (n = 3,400) | AID 743032;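 active means mean activation across triplicate tests above the threshold derived from the earlier primary screen, cut at about 5.5% in these data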;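 further: 0% = DMSO only wells and 100% = 3 µM Δ7-dafachronic acid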
hgDAF12 ag: confirmation of H. glycines DAF-12 agonists; actives 80% (n = 3,300); HEK293 GAL4-hgDAF12 luciferase reporter, agonist mode; percent of butyrate response; shares compounds with hgDAF-12 ag; activation, % at 6.8 µM;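 active means mean activation over triplicate wells above the hit cutoff derived from the earlier primary screen, cut at about 11% in these data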;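 further: 0% = DMSO low control and 100% = 2 mM sodium butyrate high control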
LXR ag 2: counter-screen for DAF-12 agonists: agonists of human LXR-beta | shares compounds with hgDAF-12 ag | HEK293 Gal4-LXR luciferase reporter, 24 h | activation, % at 6.8 µM | 3,300 tested, under 10 active;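 active means mean activation of the triplicate above a set limit carried over from the primary screen, none filed active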
* = called active by the depositor. Shown are actives, neighbours in structure and some others; about 4.8% of the full set was active somewhere.

For COc1ccc(/C=C/S(=O)(=O)NC2CCCC2)c(CNC(=O)OC(C)(C)C)c1 the results were hgDAF-12 ag -1, hcDAF12 agonist -2, SMARCA2 activ 0, DAX1 inh-2 -1 and ssDAF-12 act 0.
`CSc1ccccc1-c1nnc(-c2ccc(Cl)cc2Cl)o1` gave DAX1 inh-1 1, hgDAF-12 ag 1, hcDAF12 agonist -1, SMARCA2 activ 2, DAX1 inh-2 0 and ssDAF-12 act -1.
For CCOC(=O)N1CCN(C(=O)c2ccc3nc(N4CCCCC4)sc3c2)CC1 the results were DAX1 inh-1 0, hgDAF-12 ag 1, hcDAF12 agonist -1, SMARCA2 activ 2, DAX1 inh-2 0 and ssDAF-12 act -1.
COc1ccc(-c2cc(C)no2)cc1S(=O)(=O)NCC(C)c1ccccc1 (configuration not stated) was read as DAX1 inh-1 0, hgDAF-12 ag -2, hcDAF12 agonist -1, SMARCA2 activ -2, DAX1 inh-2 -4 and ssDAF-12 act -1.
Screening N/C(=N\OC(=O)/C=C/c1ccccc1Cl)c1ccccn1 returned DAX1 inh-1 -3, hgDAF-12 ag 8, hcDAF12 agonist 7.0*, SMARCA2 activ 3, DAX1 inh-2 6.2*, ssDAF-12 act 0, DAX1 conf 18*, SF1 mutant ctr 6.1*, LXRb hcDAF ctr 2 and hcDAF12 conf 8.5*.
`COc1ccc(N2CCN(CCCNC(=O)CCc3cccc(Cl)c3)CC2)cc1` gave hgDAF-12 ag 3, hcDAF12 agonist 1, SMARCA2 activ 4, DAX1 inh-2 0 and ssDAF-12 act -1.
For O=C(O)CN1C(=O)NC2(CCOc3ccccc32)C1=O (configuration not stated) the results were DAX1 inh-1 2, hgDAF-12 ag 2, hcDAF12 agonist -2, SMARCA2 activ 0, DAX1 inh-2 0 and ssDAF-12 act -1.
`COc1ccc(/C=C2\CC3(OC(=O)C4CCCC4)CCCN2C3)cc1` (configuration not stated) gave hgDAF-12 ag -1, hcDAF12 agonist 1, SMARCA2 activ -6, DAX1 inh-2 0 and ssDAF-12 act -1.
COc1cccc(/C=C/C(=O)Oc2ccc(C(=O)c3ccc(F)cc3)cc2)c1 was read as DAX1 inh-1 2, hgDAF-12 ag -2, hcDAF12 agonist 0, SMARCA2 activ -1, DAX1 inh-2 0 and ssDAF-12 act -2.
Screening C[C@H]1[C@H](N(C)C)CC[C@@]23CCCN2C(=O)CCC[C@@H]13 returned hgDAF-12 ag -3, hcDAF12 agonist -1 and ssDAF-12 act -2.
For CCOC(=O)c1sc2nc(NC(=O)C(C)(C)C)sc2c1C the results were DAX1 inh-1 1, hgDAF-12 ag 14*, hcDAF12 agonist 4, SMARCA2 activ 0, DAX1 inh-2 5.2*, ssDAF-12 act 1, DAX1 conf 4.1*, SF1 mutant ctr 0, hgDAF12 ag 6 and LXR ag 2 1.
`COc1cc2nc(C3CCC3)nc(N3CCN(c4ccccn4)CC3)c2cc1OC` gave DAX1 inh-1 -2.
For COc1ccc2c3n(nc2c1)CCN=C3c1cc(Cl)c(N)c(Cl)c1 the results were DAX1 inh-1 0, hgDAF-12 ag 0, hcDAF12 agonist 0, SMARCA2 activ 3, DAX1 inh-2 0 and ssDAF-12 act -1.
Screening Cc1cccc(NC(=O)c2cnc3ccccn3c2=O)c1 returned DAX1 inh-1 1, hgDAF-12 ag 22*, hcDAF12 agonist 8.8*, SMARCA2 activ 3, DAX1 inh-2 7.7*, ssDAF-12 act 1, DAX1 conf 11*, SF1 mutant ctr 4.4*, LXRb hcDAF ctr 2, hcDAF12 conf 6.1*, hgDAF12 ag 17* and LXR ag 2 1.
For Cc1ccc(/C=C(\C#N)C(=O)Nc2ccccn2)o1 the results were DAX1 inh-1 3, hgDAF-12 ag 18*, hcDAF12 agonist 3, SMARCA2 activ 7, DAX1 inh-2 11*, ssDAF-12 act 1, DAX1 conf 10*, SF1 mutant ctr 7.6*, hgDAF12 ag 13* and LXR ag 2 1.
O=C(CN1CCN(c2nc(-c3ccccc3)cs2)CC1)Nc1ccc(Cl)cc1 was read as hgDAF-12 ag -4, hcDAF12 agonist -3, SMARCA2 activ -2, DAX1 inh-2 -1 and ssDAF-12 act -1.
For Cc1ccc(-c2cc(C(=O)NN=Cc3cccc(Oc4ccccc4)c3)[nH]n2)cc1C the results were hgDAF-12 ag 1, hcDAF12 agonist -3, SMARCA2 activ -3, DAX1 inh-2 0 and ssDAF-12 act -1.
`Cc1cc(O)ccc1Nc1nc(-c2cccs2)cs1` gave DAX1 inh-1 0, hgDAF-12 ag 17*, hcDAF12 agonist 5, SMARCA2 activ 3, DAX1 inh-2 5.5*, ssDAF-12 act 1.0*, DAX1 conf 9.3*, SF1 mutant ctr 4.7*, hgDAF12 ag 21* and LXR ag 2 1.
